Data published in PubChem BioAssay AID1347414 (National Center for Advancing Translational Sciences (NCATS), 2020).
Results filed as inconclusive are left out. Entries that show only a call come without a potency. Active and inactive are the calls of the source. The call rests on the fitted dose curve; in most records, active means well fitted inhibition curve with a large enough effect; inconclusive means small, poorly fitted or top-dose-only effect; inactive means no such curve, though single readings can be large or run the other way.

Assay: qHTS to identify inhibitors of the type 1 interferon - major histocompatibility complex class I in skeletal muscle: Secondary screen by immunofluorescence; further: nearly all actives have a fitted effect of over 70% in size
Conditions: C25cl48 myoblasts, IFN-b induced HLA-ABC immunofluorescence, 24 h, Viability; series mostly up to 49.8 µM
How it was run: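 HLA-ABC immunofluorescence, with nuclear and cell-body stains, was quantified by laser scanning cytometry. Read-out followed 24 h of IFN-beta (4.0 ng/ml) stimulation of C25cl48 human myoblasts with compounds titrated 1:3 over 11 points from 50 uM, with ruxolitinib as inhibitor control.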
Potency means the concentration at half of the fitted maximal effect.

Structure (SMILES) | Potency
O=C(/C=C/C#Cc1cccc(NS(=O)(=O)c2ccccc2)c1)NO | inactive
Cc1nc(Nc2n[nH]c3c2CN(C(=O)N[C@H](CN(C)C)c2ccccc2)C3(C)C)c2sccc2n1 | inactive
CN(C)c1ccc(C(=O)NCCCCCCC(=O)NO)cc1 | inactive
Cc1cc(O)c(-c2ccc([C@@H](C)CN(C)C)cc2)c2c1[nH]c(=O)c1sccc12 | inactive
CCS(=O)(=O)Nc1ccc(Oc2ccc(F)cc2F)c(-c2cn(C)c(=O)c3[nH]ccc23)c1 | inactive
O=C(/C=C/c1ccc(CN(CCO)CCc2c[nH]c3ccccc23)cc1)NO | inactive
Fc1ccc(CNc2ncnc3ccc(F)cc23)cc1 | inactive
CN(c1ncccc1CNc1nc(Nc2ccc3c(c2)CC(=O)N3)ncc1C(F)(F)F)S(C)(=O)=O | inactive
CC(C)c1c(-c2ccccc2)nc2c(C#N)c[nH]n2c1=O | inactive
COc1cccc(-c2cc(F)ccc2[C@H]2Cc3nc(N)nc(C)c3C(=O)N2)n1 | inactive
C=C1C(=O)O[C@@H]2[C@H]3O[C@]3(C)CCC=C(C)CC[C@@H]12 | 8.14 µM (active)
Nc1nc(Nc2ccc(S(N)(=O)=O)cc2)nn1C(=O)c1c(F)cccc1F | inactive
C[C@H]1C[C@@H]2[C@H]([C@@H](O)C[C@@]3(C)[C@H]2CC[C@]3(O)C(=O)CO)[C@@]2(C)C=CC(=O)C=C12 | inactive
N#CC[C@H](C1CCCC1)n1cc(-c2ncnc3[nH]ccc23)cn1 | inactive
O=c1[nH]c2cc(Cl)ccc2c(O)c1-c1ccc(Oc2ccccc2)cc1 | inactive
CCc1c(-c2ccccc2C)nc2c(C#N)c[nH]n2c1=O | inactive
C[C@]12C=CC(=O)C=C1CC[C@H]1[C@@H]3C[C@@H](O)[C@](O)(C(=O)CO)[C@@]3(C)C[C@H](O)[C@@]12F | inactive
C=CC(=O)N1CC/C(=C\c2ccc(F)c([N+](=O)[O-])c2)C(=O)/C(=C/c2ccc(F)c([N+](=O)[O-])c2)C1 | 0.408 µM (active)
O=C(Nc1nc2cccc(-c3ccc(CN4CCS(=O)(=O)CC4)cc3)n2n1)C1CC1 | inactive

Structure (SMILES) | Potency
O=C1Nc2ccccc2C1(c1ccc(O)cc1)c1ccc(O)cc1 | inactive
Cc1cc(Nc2cc(CN3CCOCC3)c3nc(C)c(Cc4ccc(Cl)cc4F)n3n2)n[nH]1 | 20.5 µM (active)
NC(=O)c1cnc2[nH]ccc2c1NC1C2CC3C[C@H]1CC(O)(C3)C2 (some centres not stated) | inactive
C[C@@H]1CCN(C(=O)CC#N)C[C@@H]1N(C)c1ncnc2[nH]ccc12 | inactive
Cc1[nH]c2ccccc2c1CCNCc1ccc(/C=C/C(=O)NO)cc1 | inactive
CC(C)[C@H](C(=O)Nc1ccc(C(=O)NO)cc1)c1ccccc1 | inactive
Fc1cccc(-n2cnc3c(NCc4nc5c(F)c(F)ccc5[nH]4)nc(N4CCOCC4)nc32)c1 | inactive
CC(C)C[C@H](NC(=O)[C@H](Cc1ccccc1)NC(=O)c1cnccn1)B(O)O | inactive
N#CCC1(n2cc(-c3ncnc4[nH]ccc34)cn2)CN(C2CCN(C(=O)c3ccnc(C(F)(F)F)c3F)CC2)C1 | inactive
CO[C@@H]1[C@@H](O)[C@H](O)[C@@H](n2c3c(Cl)cccc3c3c4c(c5c6cccc(Cl)c6[nH]c5c32)C(=O)NC4=O)O[C@H]1CO | inactive
Cc1oncc1C(=O)Nc1ccc(C(F)(F)F)cc1 | inactive
O=C(NC1CCNCC1)c1[nH]ncc1NC(=O)c1c(Cl)cccc1Cl | inactive
CCc1c2c(nc3ccc(O)cc13)-c1cc3c(c(=O)n1C2)COC(=O)[C@]3(O)CC | inactive
CCOC(=O)N1CCN(/[N+]([O-])=N/Oc2ccc([N+](=O)[O-])cc2[N+](=O)[O-])CC1 | 14.5 µM (active)
NS(=O)(=O)OC[C@@H]1C[C@@H](n2ccc3c(N[C@H]4CCc5ccccc54)ncnc32)C[C@@H]1O | inactive
CC[C@@]1(O)C(=O)OCc2c1cc1n(c2=O)Cc2c-1nc1cc(F)c(C)c3c1c2[C@@H](N)CC3 | inactive
CO[C@H]1C(=O)[C@]2(C)[C@@H](OC)C[C@H]3OC[C@@]3(OC(C)=O)[C@H]2[C@H](OC(=O)c2ccccc2)[C@]2(O)C[C@H](OC(=O)[C@H](O)[C@@H](NC(=O)OC(C)(C)C)c3ccccc3)C(C)=C1C2(C)C | inactive
OCCCNc1cc(-c2ccnc(Nc3cccc(Cl)c3)n2)ccn1 | inactive
